Assay results reported in PubChem BioAssay AID651899 (Broad Institute, 2012).
Results with a measured potency or affinity are listed apart. Calls of active or inactive are those of the source. How the calls were made is not given here.

Assay: HEK293 cell viability loss – plate reader, cherry-pick, cytotoxicity control, dose response (AID 651899);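 further: cells exposed to compound for 48 hours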
Conditions: series mostly up to 26 µM

Compound	outcome
O=[N+]([O-])c1ccc(C[n+]2c(-c3ccccc3)cc(-c3ccccc3)cc2-c2ccccc2)cc1	inactive
Cc1nc2nc(SCC(=O)N3CCC4(CC3)OCCO4)nn2c(C)c1Cc1ccccc1	inactive
CCc1nc2ccc(Br)cc2c(=O)n1-c1ccccc1C(F)(F)F	inactive
COc1cc2c3cc1Oc1cc(ccc1O)C[C@@H]1c4c(cc(OC)c(O)c4Oc4cccc(c4)C[C@@H]3N(C)CC2)CC[N+]1(C)C	inactive
COc1ccc2c(c1)c(C(=O)CN1CCC3(CC1)OCCO3)c(C)n2Cc1ccccc1	inactive
CC(=O)N1CCN(c2ccc([N+](=O)[O-])cc2C=C2C(=O)NC(=O)NC2=O)CC1	inactive
O=c1[nH]c(N2CCN(Cc3ccc4c(c3)OCO4)CC2)nc2c1CCC2	inactive
